# Laboratory results as given in PubChem BioAssay (NCATS).
# Results filed as inconclusive are left out. A call without a number means that no potency is given here. Activity calls are given as the source filed them. The call rests on the fitted dose curve; in most records, active means well fitted cell-killing curve with a large enough effect; inconclusive means small, poorly fitted or top-dose-only effect, or effect the other way; inactive means flat fitted curve, though single readings scatter.
# Tested on: Es-2
# Test: Primary qHTS to identify gynecologic anti-cancer compounds using libraries of approved drugs and bioactive compounds (AID 1345084); further: nearly all actives have a fitted effect of over 55% in size
# Conditions: Gynecologic cancer cell panel viability, ATPlite luminescence, 48 h; series mostly up to 57.5 µM
# In short: (§1)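 Cells, 1,000 per well, plated 16 h, then exposed 48 h at 37 C to compounds. Viability by ATPlite luminescence after 15 min at room temperature.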
# Potency means the concentration at half of the fitted maximal effect.
row,Compound,Potency
1,C=CC(=O)Nc1cccc(Nc2nc(Nc3ccc(N4CCN(C(C)=O)CC4)cc3OC)ncc2C(F)(F)F)c1,inactive
2,COc1cc2c(cc1O)CC[C@H]1[C@@H]2CC[C@]2(C)[C@H](O)CC[C@@H]12,3.98 µM (active)
3,COc1cc(C2c3cc4c(c(O)c3CC(CO)C2C(=O)O)OCO4)cc(OC)c1O (configuration not stated),3.55 µM (active)
4,CCOC(=O)Nc1cc(-c2ccc(C)c(NS(C)(=O)=O)c2)nn2c(C)nnc12,12.6 µM (active)
5,O=C(CSc1nc2c(c(=O)n1-c1ccccc1)SCC2)Nc1ccc(-c2ccccc2)cn1,0.224 µM (active)
6,C=CC(=O)Nc1cccc(CN2C(=O)N(c3c(Cl)c(OC)cc(OC)c3Cl)Cc3cnc(NCCCCN(CC)CC)nc32)c1,inactive
7,Nc1nccn2c(C3CCC(C(=O)O)CC3)nc(-c3cc4cccc(Cl)c4[nH]3)c12 (configuration not stated),28.2 µM (active)
8,CCCCC1CCN(CCCC(=O)c2ccccc2C)CC1,inactive
9,COc1cc(-c2ncn(/C=C\C(=O)OC(C)C)n2)cc(C(F)(F)F)c1,0.891 µM (active)
10,CC(O)/C=C/C1(O)C2(C)COC1(C)CC(O)C2 (configuration not stated),inactive

# Tested on: HeLa
# Test: as above
# Conditions: Gynecologic cancer cell panel viability, ATPlite luminescence, 48 h; series mostly up to 57.5 µM
# In short: as §1
Compound,Potency,"activity change, negative = cytotoxicity"
COc1cc2c(cc1O)CC[C@H]1[C@@H]2CC[C@]2(C)[C@H](O)CC[C@@H]12,3.16 µM (active),
C[C@H]1[C@H](O)O[C@@H]2O[C@@]3(C)CC[C@H]4[C@H](C)CC[C@@H]1[C@@]24OO3,12.6 µM (active),
C=C1C(=O)OC2C1CCC(=C)C1CC(OC(C)=O)C(=C)C12 (configuration not stated),inactive,
Cn1cc(S(=O)(=O)c2ccc(Cl)cc2)c2cccc(N3CCNCC3)c21,inactive,
CC1(C)CC(=O)C2=C(C1)NC(=S)NC2c1cccc(O)c1 (configuration not stated),7.94 µM (active),
O=C(CSc1nc2c(c(=O)n1-c1ccccc1)SCC2)Nc1ccc(-c2ccccc2)cn1,0.158 µM (active),
C[C@@H]1C[C@@H]2O[C@H]2/C=C\C=C\C(=O)Cc2c(Cl)c(O)cc(O)c2C(=O)O1,inactive,
COc1cc2c(cc1OC)[C@@H]1[C@H](O)[C@@H](OC)C=C3CCN(C2)[C@H]31,inactive,
CC(=O)O[C@H]1CC(C)(C)CC2[C@@]13[C@H](O)C[C@]1(C)[C@@]2(CCC2[C@@]4(C)CC[C@H](O[C@@H]5OC[C@H](O[C@@H]6O[C@H](CO)[C@@H](O)[C@H](O)[C@H]6O[C@@H]6OC[C@@H](O)[C@H](O)[C@H]6O)[C@H](O)[C@H]5O[C@@H]5O[C@H](CO)[C@@H](O)[C@H](O)[C@H]5O)C(C)(C)C4CC[C@]21C)O[C@@H]3O (some centres not stated),,-7.2% [at 11.6 µM] (inactive)
CC(C)C(CO)Nc1nc(Nc2cc(N)cc(Cl)c2)c2ncn(C(C)C)c2n1 (configuration not stated),25.1 µM (active),
CCCCC1CCN(CCCC(=O)c2ccccc2C)CC1,inactive,
CC(=O)NC1=NN(C(C)=O)C(C)(c2ccccc2)S1 (configuration not stated),14.1 µM (active),
COc1cc(-c2ncn(/C=C\C(=O)OC(C)C)n2)cc(C(F)(F)F)c1,15.8 µM (active),
N#Cc1cnc2cnc(NCc3cccnc3)cc2c1Nc1ccc(F)c(Cl)c1,inactive,

# Tested on: Hek293T
# Test: as above
# Conditions: Gynecologic cancer cell panel viability, ATPlite luminescence, 48 h, control line for the selectivity index; series mostly up to 57.5 µM
# In short: as §1
row,Compound,Potency
1,COc1cc(C2c3cc4c(c(O)c3CC(CO)C2C(=O)O)OCO4)cc(OC)c1O (configuration not stated),3.98 µM (active)
2,C[C@H]1[C@H](O)O[C@@H]2O[C@@]3(C)CC[C@H]4[C@H](C)CC[C@@H]1[C@@]24OO3,8.91 µM (active)
3,Cn1c(=O)n(-c2ccc(C(C)(C)C#N)cc2)c2c3cc(C#Cc4cccnc4)ccc3ncc21,0.0891 µM (active)
4,CCNC(=O)Nc1ccc(-c2nc3c(c(N4CCOC[C@@H]4C)n2)CCN(c2ncccn2)C3)cc1,1 µM (active)
5,CC(C)(C#N)c1ccc(N2C(=O)OCc3cnc4ccc(-c5cnc6ccccc6c5)cc4c32)cc1,12.6 µM (active)
6,CCOc1cc2ncc(C#N)c(Nc3ccc(F)c(Cl)c3)c2cc1NC(=O)/C=C/CN(C)C,25.1 µM (active)
7,C=CC(=O)Nc1cccc(CN2C(=O)N(c3c(Cl)c(OC)cc(OC)c3Cl)Cc3cnc(NCCCCN(CC)CC)nc32)c1,inactive
8,CNC(=O)c1cccc(-c2ccc3c(N4CCOC[C@@H]4C)nc(N4CCOC[C@@H]4C)nc3n2)c1,1.41 µM (active)
9,NC(=O)Nc1cc(-c2cccc(F)c2)sc1C(=O)NC1CCCNC1 (configuration not stated),0.447 µM (active)

# Tested on: JEG-3
# Test: as above
# Conditions: Gynecologic cancer cell panel viability, ATPlite luminescence, 48 h; series mostly up to 57.5 µM
# In short: as §1
row,Compound,Potency
1,CCc1cnn2c(NCc3ccc[n+]([O-])c3)cc(N3CCCCC3CCO)nc12 (configuration not stated),inactive
2,CCNC(=O)Nc1ccc(-c2nc3c(c(N4CCOC[C@@H]4C)n2)CCN(c2ncccn2)C3)cc1,inactive
3,CC(C)(C#N)c1ccc(N2C(=O)OCc3cnc4ccc(-c5cnc6ccccc6c5)cc4c32)cc1,inactive
4,C=CC(=O)Nc1cccc(CN2C(=O)N(c3c(Cl)c(OC)cc(OC)c3Cl)Cc3cnc(NCCCCN(CC)CC)nc32)c1,inactive
5,C[C@@H]1C[C@@H]2O[C@H]2/C=C\C=C\C(=O)Cc2c(Cl)c(O)cc(O)c2C(=O)O1,inactive
6,COc1cc2c(cc1OC)[C@@H]1[C@H](O)[C@@H](OC)C=C3CCN(C2)[C@H]31,inactive
7,CC(=O)O[C@H]1CC(C)(C)CC2[C@@]13[C@H](O)C[C@]1(C)[C@@]2(CCC2[C@@]4(C)CC[C@H](O[C@@H]5OC[C@H](O[C@@H]6O[C@H](CO)[C@@H](O)[C@H](O)[C@H]6O[C@@H]6OC[C@@H](O)[C@H](O)[C@H]6O)[C@H](O)[C@H]5O[C@@H]5O[C@H](CO)[C@@H](O)[C@H](O)[C@H]5O)C(C)(C)C4CC[C@]21C)O[C@@H]3O (some centres not stated),2.82 µM (active)
8,Oc1ccc(CNc2ccccc2F)c2cccnc12,inactive
9,O=C(Nc1ccc(S(=O)(=O)C(F)(F)F)cc1)C1=CCN(c2ncccc2C(F)(F)F)CC1,inactive
10,Cc1c(C(=O)N2CCOc3ccc(-c4ccc(N)nc4)cc3C2)ccc(S(C)(=O)=O)c1F,inactive
11,CCS(=O)(=O)N1CCN(c2ccc(Nc3ncc(C(N)=O)c(NC4CC4)n3)cc2)CC1,inactive
12,CNC(=O)c1cccc(-c2ccc3c(N4CCOC[C@@H]4C)nc(N4CCOC[C@@H]4C)nc3n2)c1,inactive
13,Cc1cc(C)c(Nc2ccnc(Nc3ccc(C#N)cc3)n2)c(C)c1,inactive
14,N#Cc1cnc2cnc(NCc3cccnc3)cc2c1Nc1ccc(F)c(Cl)c1,inactive
